# Experimental data reported in PubChem BioAssay AID720541 (National Center for Advancing Translational Sciences (NCATS), 2013).
# The whole screen tested about 1,300 compounds, of which about 420 (32%) were called active. Inconclusive results (about 32%) are left out. The list shows a part of the results. Unmarked numbers belong to inactive results. Calls come from the whole dose curve; as a rule, active = well fitted inhibition curve with a large enough effect; inconclusive = small, poorly fitted or top-dose-only effect; inactive = no such curve, though single readings can be large or run the other way.
# Target: C-terminal-binding protein 1 (Homo sapiens) (UniProt Q13363)
# Assay: qHTS for Inhibitors of the Phosphatase Activity of Eya2: Carboxyl-terminal binding protein (CtBP) Counterscreen for Cherry-picked Compounds; note: nearly all actives have a fitted effect of over 65% in size
# Settings: purified protein-protein binding, AlphaScreen, 3 h; series mostly up to 46.1 µM; activity change, negative = inhibition: at the top concentration
# In short: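 Cherry-picked compounds (final 2.5 nM–46 uM) were incubated 2 h at RT with 25 nM CtBP-6xHIS and 25 nM GST-E1A. Alpha beads (20 ug/mL) were then added for 1 h, light-protected; DMSO and E1A peptide inhibitor wells set the normalization.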
# % is set by controls: 0 for no effect and ±100 for the full control effect; potency is the fitted concentration of half-maximal effect.
SMILES,"activity change, negative = inhibition [%]",Potency
CC(=O)NC(c1ccc(Cl)cc1)c1ccc2cccnc2c1O (stereo not drawn),,1.9 µM (active)
Cc1cc(/C=N/NC(=O)c2ccccn2)c(C)n1-c1cccc([N+](=O)[O-])c1,,15.1 µM (active)
CC(C)c1ccc2oc(-c3ccc(NC(=O)c4ncn[nH]4)cc3)nc2c1,,12 µM (active)
CNC(=O)c1cc2c(cn1)[nH]c1ccccc12,-22,
Cc1ccc(-c2csc(N3CCN(CCCn4c(C(F)(F)F)nc5ccccc54)CC3)n2)cc1,-13.7,
Cn1c(=O)c2[nH]c(COc3ccccc3)nc2n(C)c1=O,-15.6,
CCOC(=O)/C(C#N)=C/c1ccc(OC(=O)c2ccccn2)cc1,,7.57 µM (active)
CCOC(=O)C(C)N1C(=O)S/C(=C\c2ccc(-c3ccccc3C(=O)O)o2)C1=O (stereo not drawn),,15.1 µM (active)
Cc1c(CCO)c(=O)n(-c2ccccc2)n1S(=O)(=O)c1c(Cl)cc(Cl)cc1Cl,-25.3,
N/C(=N\OC(=O)c1ccc2ccccc2c1)c1ccncc1,-17.8,
Oc1ccc(-c2nc3c4c(ncn3n2)-c2ccccc2CC42CCCC2)cc1,-5.04,
CC(C)Cc1nc2oc3c(=O)[nH]cnc3c2c2c1CCC2,,15.1 µM (active)
O=C(CC1(O)C(=O)Nc2ccccc21)c1ccccc1 (stereo not drawn),12.8,
O=C(NN=C1CCCC1)c1[nH]c2ccc(Br)cc2c1-c1ccccc1,-4.82,
CC1(C)Nc2cccc3c(N=Nc4ccc(N=Nc5ccccc5)c5ccccc45)ccc(c23)N1,,3.38 µM (active)
CCC(C)c1ccc2oc(-c3ccc(NC(=O)c4ncn[nH]4)cc3)nc2c1 (stereo not drawn),,13.5 µM (active)
O=C1N=c2ccccc2=C1c1sc(Nc2cccc(O)c2)nc1O,-25.1,
Cc1[nH]n(-c2cccc3ccccc23)c(=O)c1C=Nc1ccc2[nH]c(=O)[nH]c2c1,,7.57 µM (active)
C/C(N)=C(/C#N)C(=O)CSc1nnc(Nc2cccc(C)c2)s1,-9.35,
O=C1NC(=O)/C(=C\c2ccccc2OCc2cccc([N+](=O)[O-])c2)N1,-13,
Cc1c(NC(=O)c2ccco2)cccc1C(=O)NN1C(=O)c2ccccc2C1=O,-9.57,

SMILES,"activity change, negative = inhibition [%]",Potency
COc1ccc(-c2c(N)cnc(C(=O)O)c2C)c(OCc2ccccc2)c1OC,,12 µM (active)
Brc1ccc(CSc2ccc3nnc(-c4cccnc4)n3n2)cc1,-31.1,
Cc1cc(NC(=O)c2cccs2)cc(-c2nc3ncccc3o2)c1O,-0.85,
O=C(O)CCCCCNS(=O)(=O)c1cccc2c1C(=O)c1ccccc1C2=O,,5.36 µM (active)
Cc1c(CCC(=O)NCCCCCC(=O)O)c(=O)oc2cc3occ(-c4ccccc4)c3cc12,,8.49 µM (active)
CCc1c(C)nc(Nc2nc(C)c3ccc(OC)cc3n2)[nH]c1=O,,3.38 µM (active)
COc1cc2c(cc1OC)C(c1ccc([N+](=O)[O-])cc1)NCC2 (stereo not drawn),-2.74,
COc1ccc(C(=O)Nc2nnc(-c3ccccc3)o2)cc1OC,,19 µM (active)
CNc1cccc2c1C(=O)c1ccccc1C2=O,,2.39 µM (active)
C=C(CC[C@]12OC(C(=O)O)C(O)(C(=O)O)C(C(=O)O)(O1)C(OC(=O)/C=C/[C@@H](C)C[C@@H](C)CC)C2O)[C@@H](OC(C)=O)[C@H](C)Cc1ccccc1 (stereo partly drawn),-7.4,
CCN(CC)c1ccc(/C=C2\C=Cc3ccccc32)cc1,,7.57 µM (active)
O=C(O)c1ccc(Nc2nc(-c3ccccc3)nc3ccccc23)cc1,,9.53 µM (active)
COc1ccccc1OCC(=O)Nc1ccc(C(=O)Nc2ccccc2C(=O)O)cc1,,16.9 µM (active)
CCN(CC)c1ccc(N=Cc2cc(Br)ccc2O)cc1,5.98,
CCn1c(SCC(=O)N2CCN(c3ccccc3)CC2)nc2c(c1=O)SC(C)C2 (stereo not drawn),-14.2,
CN1/C(=C\C(=S)NC(=O)c2ccccc2Cl)C(C)(C)c2ccccc21,,15.1 µM (active)
COc1ccc(NC(=O)CSc2ccc(-c3ccccn3)nn2)cc1OC,,3.79 µM (active)
CCCOc1ccc(C2C3=C(Nc4nc(N)[nH]c(=O)c42)c2ccccc2C3=O)cc1 (stereo not drawn),,3.79 µM (active)
Cc1cc(Nc2ccc([N+](=O)[O-])cc2)c2ccccc2n1,-2.71,
NCC(=O)Nc1ccc(Cl)cc1C(=O)c1ccc[nH]1,-8.63,
COc1ccc(S(=O)(=O)N2CCC3CC2c2cc(N4CCOCC4)ccc23)cc1 (stereo not drawn),53.4,

SMILES,"activity change, negative = inhibition [%]",Potency
O=C(CSc1ccc(-c2ccccn2)nn1)N1CCCCC1,,7.57 µM (active)
O=C(COc1ccccc1)Nc1nnc(-c2ccco2)o1,,16.9 µM (active)
Cc1ccc(NC(=O)c2ccc3[nH]c(=O)c(=O)[nH]c3c2)nc1,,6.75 µM (active)
CC(=O)Oc1ccc2nonc2c1OC(C)=O,-6.3,
C=C(C)COc1ccc(-c2nc(N)nc(C)c2-c2ccc(OC)cc2)c(O)c1,,6.01 µM (active)
Oc1ccccc1C=NC1CCCCC1N=Cc1ccccc1O (stereo not drawn),,15.1 µM (active)
CNc1nc(-c2ccc3c(c2)CCN3C(=O)c2cccc(F)c2)cs1,-25.3,
CC1=C(/C=C/C(C)=C/C=C/C(C)=C/C(=O)Nc2ccc(O)cc2)C(C)(C)CCC1,-22,
CC(=O)Nc1ccc(S(=O)(=O)NCc2ccc3[nH]c(C)cc3c2)cc1,-27.3,
O=c1cc(-c2ccccc2Cl)oc2c(NS(=O)(=O)c3ccccc3OC(F)(F)F)ccc(O)c12,-22.3,
CCCCC(=O)NC(c1ccco1)c1cc(Cl)c2cccnc2c1O (stereo not drawn),,4.78 µM (active)
CCN(CC)C(=O)c1ccc(-c2nnc(Nc3ccc(C(=O)NC)cc3)c3ccccc23)cc1,,16.9 µM (active)
O=S(c1cc(Cl)cc(Cl)c1O)c1cc(Cl)cc(Cl)c1O,,3.38 µM (active)
COc1ccc(CCn2c(=N)c(C(=O)NCC3CCCO3)cc3c(=O)n4ccccc4nc32)cc1 (stereo not drawn),,12 µM (active)
CCOc1ccc(CCN2C(=O)C(=O)N([C@@H](Cc3ccccc3)CN3CCC[C@H]3CN3C(=O)C(=O)NC[C@@H]3Cc3ccccc3)C[C@@H]2Cc2ccccc2)cc1,-22.9,
CC(=O)Oc1cccc2c1C(=O)c1c(OC(C)=O)cc(C(=O)O)cc1C2=O,,12 µM (active)
O=C(Oc1cccnc1)c1ccc([N+](=O)[O-])cc1Cl,-23.8,
Cc1nn2c(c1-c1ccccc1)NC1=C(C(=O)CCC1)C2c1ccccc1 (stereo not drawn),3.34,
CN(C)c1ccc2nc3ccc(=[N+](C)C)cc-3sc2c1,128,
COc1cc2[nH]cc(C(=O)NCc3ccccc3)c(=O)c2cc1OC,,3.79 µM (active)
O=C(Oc1ccc(-c2nnco2)cc1)c1ccco1,-25.5,
